Tests used:
[1] = target: ALK tyrosine kinase receptor (Homo sapiens) (UniProt Q9UM73); details: at 10 µM
[2] = target: T1, Activin receptor type-1B (Homo sapiens) (UniProt P36896); details: at 1 µM
T1 sequence (whole entry): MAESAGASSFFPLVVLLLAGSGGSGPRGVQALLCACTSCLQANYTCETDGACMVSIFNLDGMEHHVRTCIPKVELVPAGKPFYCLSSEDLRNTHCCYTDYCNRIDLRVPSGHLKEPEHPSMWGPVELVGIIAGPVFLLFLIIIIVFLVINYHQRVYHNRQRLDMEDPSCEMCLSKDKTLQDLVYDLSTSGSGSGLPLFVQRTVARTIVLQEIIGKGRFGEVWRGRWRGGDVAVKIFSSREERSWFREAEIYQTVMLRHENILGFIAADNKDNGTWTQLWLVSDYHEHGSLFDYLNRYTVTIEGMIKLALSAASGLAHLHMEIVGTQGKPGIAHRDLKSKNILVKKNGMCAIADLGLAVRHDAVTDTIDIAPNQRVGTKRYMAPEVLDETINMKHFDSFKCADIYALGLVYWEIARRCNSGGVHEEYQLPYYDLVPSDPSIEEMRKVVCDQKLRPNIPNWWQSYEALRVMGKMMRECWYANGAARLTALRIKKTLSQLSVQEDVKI

[3] = target: T1, Activin receptor type-1B (Homo sapiens); details: at 10 µM
[4] = target: T2, AMP-activated protein kinase (AMPK) alpha-1/beta-1/gamma-1 (Homo sapiens) (UniProt P54619+Q9Y478+Q13131); details: at 1 µM
[5] = target: T2, AMP-activated protein kinase (AMPK) alpha-1/beta-1/gamma-1 (Homo sapiens); details: at 10 µM
[6] = target: T3, AMP-activated protein kinase, AMPK (Homo sapiens) (UniProt P54646+O43741+P54619+Q9UGJ0+Q9Y478+Q13131+Q9UGI9); details: at 1 µM
[7] = target: T3, AMP-activated protein kinase, AMPK (Homo sapiens); details: at 10 µM
[8] = target: T4, NUAK family SNF1-like kinase 1 (Homo sapiens) (UniProt O60285); details: at 1 µM
T4 sequence (whole entry): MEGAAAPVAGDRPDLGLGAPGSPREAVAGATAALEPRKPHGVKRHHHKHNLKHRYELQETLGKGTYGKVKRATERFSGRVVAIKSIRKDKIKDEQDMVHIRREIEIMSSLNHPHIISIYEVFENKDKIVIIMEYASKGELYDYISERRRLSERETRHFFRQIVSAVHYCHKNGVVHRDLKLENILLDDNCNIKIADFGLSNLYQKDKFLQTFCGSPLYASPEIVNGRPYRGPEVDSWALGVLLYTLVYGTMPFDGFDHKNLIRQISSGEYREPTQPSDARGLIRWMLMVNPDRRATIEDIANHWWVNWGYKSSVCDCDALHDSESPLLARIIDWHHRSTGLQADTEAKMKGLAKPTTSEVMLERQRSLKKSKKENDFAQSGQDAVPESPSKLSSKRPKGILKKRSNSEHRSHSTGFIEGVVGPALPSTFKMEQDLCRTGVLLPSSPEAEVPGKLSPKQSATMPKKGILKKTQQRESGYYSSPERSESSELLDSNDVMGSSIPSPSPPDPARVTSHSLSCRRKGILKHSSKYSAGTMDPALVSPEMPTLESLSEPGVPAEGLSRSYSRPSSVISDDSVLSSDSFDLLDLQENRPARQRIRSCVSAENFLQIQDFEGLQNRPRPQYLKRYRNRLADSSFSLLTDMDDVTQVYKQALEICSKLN

[9] = target: T4, NUAK family SNF1-like kinase 1 (Homo sapiens); details: at 10 µM
[10] = target: T5, Mitogen-activated protein kinase kinase kinase 5 (Homo sapiens) (UniProt Q99683); details: at 1 µM
T5 sequence (whole entry): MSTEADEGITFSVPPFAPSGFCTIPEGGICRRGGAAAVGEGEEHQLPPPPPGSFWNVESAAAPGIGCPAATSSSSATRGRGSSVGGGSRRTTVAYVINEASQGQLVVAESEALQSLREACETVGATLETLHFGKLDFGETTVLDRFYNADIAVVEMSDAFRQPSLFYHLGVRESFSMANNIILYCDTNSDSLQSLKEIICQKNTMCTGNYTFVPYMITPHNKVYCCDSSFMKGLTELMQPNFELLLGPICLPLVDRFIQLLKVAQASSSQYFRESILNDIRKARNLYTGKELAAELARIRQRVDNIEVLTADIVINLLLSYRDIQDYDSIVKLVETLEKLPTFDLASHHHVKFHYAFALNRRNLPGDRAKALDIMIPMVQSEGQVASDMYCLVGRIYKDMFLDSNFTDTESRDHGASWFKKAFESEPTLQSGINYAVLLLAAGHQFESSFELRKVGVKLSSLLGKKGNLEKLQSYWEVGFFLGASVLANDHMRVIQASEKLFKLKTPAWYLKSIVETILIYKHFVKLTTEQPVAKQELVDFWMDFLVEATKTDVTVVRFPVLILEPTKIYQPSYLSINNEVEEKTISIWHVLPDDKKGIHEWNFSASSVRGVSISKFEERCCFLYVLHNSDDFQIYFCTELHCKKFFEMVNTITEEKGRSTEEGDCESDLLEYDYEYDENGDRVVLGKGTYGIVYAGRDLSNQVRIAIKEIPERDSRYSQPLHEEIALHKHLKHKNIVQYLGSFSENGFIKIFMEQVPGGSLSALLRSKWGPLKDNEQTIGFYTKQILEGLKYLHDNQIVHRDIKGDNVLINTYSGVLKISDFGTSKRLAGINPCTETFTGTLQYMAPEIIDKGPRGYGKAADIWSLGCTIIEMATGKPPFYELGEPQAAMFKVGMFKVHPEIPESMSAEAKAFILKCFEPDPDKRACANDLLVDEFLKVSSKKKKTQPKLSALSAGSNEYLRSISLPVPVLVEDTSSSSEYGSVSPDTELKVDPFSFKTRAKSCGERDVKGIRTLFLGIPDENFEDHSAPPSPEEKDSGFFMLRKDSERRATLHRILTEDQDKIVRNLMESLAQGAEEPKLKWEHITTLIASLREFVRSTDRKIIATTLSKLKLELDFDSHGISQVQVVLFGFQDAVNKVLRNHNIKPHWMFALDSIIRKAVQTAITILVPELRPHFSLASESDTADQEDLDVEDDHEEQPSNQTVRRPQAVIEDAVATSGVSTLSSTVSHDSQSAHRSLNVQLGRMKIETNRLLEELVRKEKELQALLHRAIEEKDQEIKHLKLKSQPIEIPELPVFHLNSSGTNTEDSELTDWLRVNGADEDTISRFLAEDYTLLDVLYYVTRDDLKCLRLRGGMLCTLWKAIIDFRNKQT

[11] = target: Platelet-derived growth factor receptor alpha (Homo sapiens) (UniProt P16234); details: at 1 µM
Chain of Platelet-derived growth factor receptor alpha (Homo sapiens) (P16234 whole entry): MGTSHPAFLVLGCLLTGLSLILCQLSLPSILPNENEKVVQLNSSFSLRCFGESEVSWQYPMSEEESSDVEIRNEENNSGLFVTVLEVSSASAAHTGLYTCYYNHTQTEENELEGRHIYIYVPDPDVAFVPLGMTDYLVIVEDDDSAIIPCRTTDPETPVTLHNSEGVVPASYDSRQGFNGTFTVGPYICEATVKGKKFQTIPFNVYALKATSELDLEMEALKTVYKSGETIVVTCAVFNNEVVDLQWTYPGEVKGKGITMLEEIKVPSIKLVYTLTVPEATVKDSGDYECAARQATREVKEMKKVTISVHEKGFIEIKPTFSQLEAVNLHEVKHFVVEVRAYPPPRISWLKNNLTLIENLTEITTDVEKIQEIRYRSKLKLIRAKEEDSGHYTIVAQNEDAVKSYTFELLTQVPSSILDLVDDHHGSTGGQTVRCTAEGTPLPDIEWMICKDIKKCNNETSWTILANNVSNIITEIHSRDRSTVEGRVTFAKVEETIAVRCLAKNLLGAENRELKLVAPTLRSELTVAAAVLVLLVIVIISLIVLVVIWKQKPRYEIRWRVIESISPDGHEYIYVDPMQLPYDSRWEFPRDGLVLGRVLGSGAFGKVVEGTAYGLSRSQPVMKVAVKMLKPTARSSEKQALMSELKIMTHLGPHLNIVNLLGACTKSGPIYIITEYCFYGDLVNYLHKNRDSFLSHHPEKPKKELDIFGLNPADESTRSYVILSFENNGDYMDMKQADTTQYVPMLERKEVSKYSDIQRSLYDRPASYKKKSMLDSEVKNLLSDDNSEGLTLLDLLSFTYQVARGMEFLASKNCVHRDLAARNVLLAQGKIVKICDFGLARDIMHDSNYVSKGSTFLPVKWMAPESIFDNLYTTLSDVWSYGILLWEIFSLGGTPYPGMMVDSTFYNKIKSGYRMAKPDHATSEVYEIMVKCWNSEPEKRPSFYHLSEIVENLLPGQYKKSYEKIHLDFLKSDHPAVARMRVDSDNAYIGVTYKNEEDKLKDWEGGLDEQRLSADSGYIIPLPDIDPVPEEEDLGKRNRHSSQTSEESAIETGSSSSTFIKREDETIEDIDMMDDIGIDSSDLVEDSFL

[12] = target: Platelet-derived growth factor receptor alpha (Homo sapiens) (UniProt P16234); details: at 10 µM
[13] = target: Platelet-derived growth factor receptor beta (Homo sapiens) (UniProt P09619); details: at 1 µM
Chain of Platelet-derived growth factor receptor beta (Homo sapiens) (P09619 whole entry): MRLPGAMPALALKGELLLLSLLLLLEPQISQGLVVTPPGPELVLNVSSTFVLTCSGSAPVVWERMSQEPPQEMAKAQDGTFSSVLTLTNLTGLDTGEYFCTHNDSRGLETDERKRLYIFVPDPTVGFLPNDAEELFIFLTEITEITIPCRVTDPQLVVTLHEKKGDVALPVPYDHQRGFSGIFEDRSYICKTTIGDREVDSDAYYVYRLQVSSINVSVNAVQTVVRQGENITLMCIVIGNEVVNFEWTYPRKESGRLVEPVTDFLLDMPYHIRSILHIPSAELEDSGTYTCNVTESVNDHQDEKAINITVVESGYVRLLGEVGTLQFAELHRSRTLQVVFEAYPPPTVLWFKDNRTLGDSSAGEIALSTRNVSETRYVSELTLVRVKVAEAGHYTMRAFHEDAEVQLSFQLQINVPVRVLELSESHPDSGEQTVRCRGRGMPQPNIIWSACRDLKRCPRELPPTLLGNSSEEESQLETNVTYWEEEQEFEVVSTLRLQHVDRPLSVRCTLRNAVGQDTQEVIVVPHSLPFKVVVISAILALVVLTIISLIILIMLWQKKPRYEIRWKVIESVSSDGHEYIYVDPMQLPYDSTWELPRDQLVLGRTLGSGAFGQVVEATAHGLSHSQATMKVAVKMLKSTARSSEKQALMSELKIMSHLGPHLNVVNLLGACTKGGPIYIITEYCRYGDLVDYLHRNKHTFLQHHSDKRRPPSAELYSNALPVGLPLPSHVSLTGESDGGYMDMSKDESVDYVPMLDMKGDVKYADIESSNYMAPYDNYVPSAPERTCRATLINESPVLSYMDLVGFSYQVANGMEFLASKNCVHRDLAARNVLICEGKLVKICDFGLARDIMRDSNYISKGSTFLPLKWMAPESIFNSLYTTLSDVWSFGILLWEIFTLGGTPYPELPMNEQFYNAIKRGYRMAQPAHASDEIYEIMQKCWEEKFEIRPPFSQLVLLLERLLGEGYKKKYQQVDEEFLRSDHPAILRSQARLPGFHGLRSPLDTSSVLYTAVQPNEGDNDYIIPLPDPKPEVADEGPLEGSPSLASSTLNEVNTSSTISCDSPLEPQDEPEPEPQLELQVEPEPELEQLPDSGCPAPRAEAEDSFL

[14] = target: Platelet-derived growth factor receptor beta (Homo sapiens) (UniProt P09619); details: at 10 µM
[15] = target: T6, 3-phosphoinositide-dependent protein kinase 1 (Homo sapiens) (UniProt O15530); details: at 1 µM
T6 sequence (whole entry): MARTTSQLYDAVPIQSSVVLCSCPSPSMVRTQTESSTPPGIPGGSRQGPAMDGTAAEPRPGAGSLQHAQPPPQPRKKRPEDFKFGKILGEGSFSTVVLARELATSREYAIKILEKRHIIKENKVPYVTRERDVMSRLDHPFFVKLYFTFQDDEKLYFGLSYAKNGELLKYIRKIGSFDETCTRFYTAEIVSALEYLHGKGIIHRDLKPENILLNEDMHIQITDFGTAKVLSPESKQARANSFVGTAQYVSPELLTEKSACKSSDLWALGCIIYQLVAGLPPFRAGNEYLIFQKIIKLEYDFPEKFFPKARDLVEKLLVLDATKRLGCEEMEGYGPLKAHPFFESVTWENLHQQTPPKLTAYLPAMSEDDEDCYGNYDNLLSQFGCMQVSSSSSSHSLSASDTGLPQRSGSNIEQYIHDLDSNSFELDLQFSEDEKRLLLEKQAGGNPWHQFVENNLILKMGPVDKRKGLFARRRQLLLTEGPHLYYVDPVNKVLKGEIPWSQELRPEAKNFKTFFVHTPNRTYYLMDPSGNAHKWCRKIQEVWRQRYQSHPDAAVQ

[16] = target: T6, 3-phosphoinositide-dependent protein kinase 1 (Homo sapiens); details: at 10 µM
[17] = target: cAMP-dependent protein kinase catalytic subunit alpha (Homo sapiens) (UniProt P17612); details: at 1 µM
[18] = target: RAC-gamma serine/threonine-protein kinase (Homo sapiens) (UniProt Q9Y243); details: at 1 µM
Chain of RAC-gamma serine/threonine-protein kinase (Homo sapiens) (Q9Y243 whole entry): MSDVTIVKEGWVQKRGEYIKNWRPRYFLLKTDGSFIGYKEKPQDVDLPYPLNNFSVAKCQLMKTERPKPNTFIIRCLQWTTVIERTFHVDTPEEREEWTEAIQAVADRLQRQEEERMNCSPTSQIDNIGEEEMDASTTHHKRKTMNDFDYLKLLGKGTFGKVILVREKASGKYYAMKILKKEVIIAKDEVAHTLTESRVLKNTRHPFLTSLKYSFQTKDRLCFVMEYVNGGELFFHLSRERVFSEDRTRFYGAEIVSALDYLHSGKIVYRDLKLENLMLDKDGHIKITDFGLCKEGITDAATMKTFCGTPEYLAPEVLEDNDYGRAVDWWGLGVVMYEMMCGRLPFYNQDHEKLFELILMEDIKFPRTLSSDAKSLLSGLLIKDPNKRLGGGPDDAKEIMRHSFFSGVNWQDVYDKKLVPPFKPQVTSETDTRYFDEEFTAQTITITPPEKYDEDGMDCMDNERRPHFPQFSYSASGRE

[19] = target: RAC-gamma serine/threonine-protein kinase (Homo sapiens) (UniProt Q9Y243); details: at 10 µM
[20] = target: cAMP-dependent protein kinase catalytic subunit alpha (Homo sapiens) (UniProt P17612); details: at 10 µM

Chain of ALK tyrosine kinase receptor (Homo sapiens) (Q9UM73 19-1620 limits assumed): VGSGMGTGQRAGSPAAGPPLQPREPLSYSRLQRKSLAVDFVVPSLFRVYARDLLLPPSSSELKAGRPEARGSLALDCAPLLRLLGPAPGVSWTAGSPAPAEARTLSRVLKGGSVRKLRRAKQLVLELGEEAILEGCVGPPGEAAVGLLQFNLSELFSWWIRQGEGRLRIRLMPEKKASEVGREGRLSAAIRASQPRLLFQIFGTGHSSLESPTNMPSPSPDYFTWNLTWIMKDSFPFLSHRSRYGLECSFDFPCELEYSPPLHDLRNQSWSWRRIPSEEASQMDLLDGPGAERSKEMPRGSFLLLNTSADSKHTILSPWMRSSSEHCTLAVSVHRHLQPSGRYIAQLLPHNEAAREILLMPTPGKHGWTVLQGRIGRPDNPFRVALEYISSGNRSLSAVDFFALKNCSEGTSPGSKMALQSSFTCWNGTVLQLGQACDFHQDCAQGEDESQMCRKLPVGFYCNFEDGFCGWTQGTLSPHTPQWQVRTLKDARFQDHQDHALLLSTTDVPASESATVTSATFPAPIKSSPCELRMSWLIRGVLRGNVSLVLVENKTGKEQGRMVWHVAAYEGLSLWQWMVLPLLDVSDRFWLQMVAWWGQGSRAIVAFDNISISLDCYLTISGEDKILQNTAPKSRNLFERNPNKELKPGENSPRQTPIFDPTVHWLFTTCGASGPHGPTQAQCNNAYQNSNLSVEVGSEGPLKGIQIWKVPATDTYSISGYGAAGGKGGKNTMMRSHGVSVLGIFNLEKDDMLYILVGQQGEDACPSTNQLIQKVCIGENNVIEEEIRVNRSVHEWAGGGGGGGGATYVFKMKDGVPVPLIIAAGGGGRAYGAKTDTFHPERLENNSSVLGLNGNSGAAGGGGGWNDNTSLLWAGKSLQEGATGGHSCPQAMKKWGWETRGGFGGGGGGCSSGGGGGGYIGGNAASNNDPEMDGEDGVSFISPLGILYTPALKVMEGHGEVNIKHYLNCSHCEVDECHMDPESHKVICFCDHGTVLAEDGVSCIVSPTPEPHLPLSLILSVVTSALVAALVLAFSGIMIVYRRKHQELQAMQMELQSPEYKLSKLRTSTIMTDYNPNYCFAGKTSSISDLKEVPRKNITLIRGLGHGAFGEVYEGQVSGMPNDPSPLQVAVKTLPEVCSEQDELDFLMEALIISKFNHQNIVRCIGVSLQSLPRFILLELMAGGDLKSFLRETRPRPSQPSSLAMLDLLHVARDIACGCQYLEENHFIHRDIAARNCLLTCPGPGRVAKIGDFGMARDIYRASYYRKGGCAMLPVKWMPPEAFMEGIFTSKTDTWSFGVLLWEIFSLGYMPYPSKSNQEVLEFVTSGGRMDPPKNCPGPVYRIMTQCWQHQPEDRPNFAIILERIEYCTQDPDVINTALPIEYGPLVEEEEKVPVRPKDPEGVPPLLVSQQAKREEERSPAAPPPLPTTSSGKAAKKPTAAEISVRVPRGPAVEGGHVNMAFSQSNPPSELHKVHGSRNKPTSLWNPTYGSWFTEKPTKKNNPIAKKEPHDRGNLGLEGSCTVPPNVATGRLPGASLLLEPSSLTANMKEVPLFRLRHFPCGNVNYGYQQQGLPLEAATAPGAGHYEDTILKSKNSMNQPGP

Row | Structure (SMILES) | residual activity [1] | residual activity [2] | residual activity [3] | residual activity [4] | residual activity [5] | residual activity [6] | residual activity [7] | residual activity [8] | residual activity [9] | residual activity [10] | residual activity [11] | residual activity [12] | residual activity [13] | residual activity [14] | residual activity [15] | residual activity [16] | residual activity [17] | residual activity [18] | residual activity [19] | residual activity [20]
1 | COc1ccc(S(=O)(=O)N(CCO)c2ccccc2CN(C)C/C=C/c2ccc(Cl)cc2)cc1 | 59% | 96% | 102% | 104% | 76% | 99% | 74% | 100% | 75% | 94% | 109% | 95% | 109% | 104% | 119% | 114% | 105% | 104% | 56% | 
2 | CN(C)CCCn1cc(C2=C(c3c[nH]c4ccccc34)C(=O)NC2=O)c2ccccc21 |  | 119% | 76% | 44% | 10% | 26% | 4% | 35% | 11% |  | 121% | 78% | 106% | 65% | 63% | 15% | 60% | 30% | 7% | 20%
3 | Cc1nc(-c2ccccc2)c(-c2ccncc2)o1 | 99% | 119% | 88% | 105% | 108% | 114% | 114% | 99% | 88% | 100% | 89% | 83% | 99% | 92% | 114% | 102% | 94% | 118% | 88% | 85%
4 | CO[C@H]1C[C@@H]2CC[C@@H](C)[C@@](O)(O2)C(=O)C(=O)N2CCCC[C@H]2C(=O)O[C@H]([C@H](C)C[C@@H]2CC[C@@H](O)[C@H](OC)C2)CC(=O)[C@H](C)/C=C(\C)[C@@H](O)[C@@H](OC)C(=O)[C@H](C)C[C@H](C)/C=C/C=C/C=C/1C | 32% | 115% | 110% | 79% |  | 93% | 107% | 99% | 96% | 85% | 111% | 102% | 116% | 114% | 117% | 126% | 112% | 103% | 98% | 141%
5 | COc1ccc(C(=O)Nc2sc3c(c2C(N)=O)CCCC3)cc1OC | 72% |  | 83% | 90% | 78% | 93% | 75% | 87% | 75% | 114% | 87% | 86% | 89% | 97% | 95% | 96% | 97% | 102% | 87% | 95%
6 | CO[C@@H]1[C@H](N(C)C(=O)c2ccccc2)C[C@H]2O[C@]1(C)n1c3ccccc3c3c4c(c5c6ccccc6n2c5c31)C(=O)NC4 | 33% | 128% | 102% | 10% | 6% | 1% | 4% | 7% | 7% | 96% | 54% | 32% | 46% | 25% | 2% | 1% |  | 22% | 14% | 10%
7 | O=C(O)c1ccc2c3c1cccc3c(=O)n1c3ccccc3nc21 | 49% | 110% | 108% | 34% | 6% | 37% | 13% | 73% | 28% | 90% | 113% | 114% |  | 108% | 108% | 82% | 73% | 102% | 82% | 89%
8 | CC[n+]1c(/C=C/N(C)c2ccccc2)n(-c2ccccc2)c2ccc(-c3nc4ccccc4s3)cc21 | 69% | 122% | 87% | 97% | 75% | 116% | 91% | 121% | 89% | 106% | 117% | 94% | 103% | 125% | 121% | 149% | 110% | 105% | 65% | 146%
9 | CC(C)n1cnc2c(NCc3ccccc3)nc(NCCCO)nc21 | 64% | 106% | 111% | 88% | 87% | 99% | 90% | 99% | 83% | 113% | 105% | 107% | 98% | 94% | 107% | 104% | 98% | 104% | 90% | 99%
10 | CC(=O)c1ccc(N2CCOCC2)cc1O | 93% | 129% | 106% | 102% | 90% |  |  | 97% | 92% | 92% |  | 107% | 112% | 105% |  |  | 87% | 106% | 104% | 96%
11 | c1ccc(-c2n[nH]cc2-c2ccnc3ccccc23)nc1 | 105% | -3% | -4% | 86% | 76% | 101% | 81% | 99% | 90% | 98% |  |  | 96% | 109% | 104% | 104% |  | 96% | 96% | 93%
12 | COc1ccc(OC)c2c(=S)c3ccccc3[nH]c12 | 76% | 90% | 117% | 90% | 81% |  | 87% | 103% | 84% | 96% | 109% | 108% | 99% | 102% | 96% | 96% | 87% | 89% | 84% | 94%
13 | Oc1n[nH]c2nnc(-c3c(-c4ccccc4)nn4ccccc34)cc12 | 89% |  | 115% | 86% | 82% | 97% | 90% | 100% | 45% | 111% | 103% | 110% | 103% | 110% | 85% | 70% | 86% | 96% | 84% | 101%
14 | Cn1nc2c3c(cccc31)C(=O)c1ccccc1-2 | 45% | 104% | 109% | 91% | 73% | 81% | 85% | 57% | 31% | 71% |  |  | 91% | 88% | 95% | 74% | 87% | 95% | 91% | 90%

From ChEMBL document CHEMBL2218924, “A broad activity screen in support of a chemogenomic map for kinase signalling research and drug discovery” (Biochem J, 2013)
